# Laboratory results taken from PubChem BioAssay (EPA / NIEHS).
# Results filed as inconclusive are left out. The source made the active and inactive calls. Rule for the calls, unless noted: active = hit-call score of the fitted dose curve at least 0.9, where 1 is the maximum; inconclusive = response in the unintended direction; inactive = score below 0.9.
# Legend:
# [1] = ATG_TCF_b_cat_CIS: Attagene CIS-FACTORIAL HepG2 Assay for human T-Cell-Factor with beta-catenin (TCF/b-cat) (AID 2282965; active = hit-call score of the fitted dose curve at least 0.9, where 1 is the maximum; inactive = score below 0.9); settings: HepG2 TCF/beta-catenin cis-reporter transcription, actives raise or lower the signal
# In short: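 HepG2 cells transiently transfected with multiple cis-promoter-regulated reporter transcription units, so endogenous transcription factor activity is measured. Reporter mRNA read 24 hours after dosing by RT-PCR, fluorescent labelling and capillary electrophoresis; bidirectional fitting against DMSO.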
# [2] = ATG_TAL_CIS: Attagene CIS-FACTORIAL HepG2 Assay for human TAL Basal Promoter (AID 2282966; active = hit-call score of the fitted dose curve at least 0.9, where 1 is the maximum; inactive = score below 0.9;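 note: background control endpoint measuring basal TAL promoter reporter mRNA not a specific factor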); settings: HepG2 Attagene cis-factorial TAL promoter reporter; actives raise or lower the signal
# In short: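 Transiently transfected HepG2 (cis-regulated reporter units), 24 h treatment, mRNA read by fluorescent CE after RT-PCR; bidirectional fit, DMSO baseline.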
# [3] = ATG_TGFb_CIS: Attagene CIS-FACTORIAL HepG2 Assay for human Transforming Growth Factor (TGF) (AID 2282967; active = hit-call score of the fitted dose curve at least 0.9, where 1 is the maximum; inactive = score below 0.9); settings: HepG2 Attagene CIS TGFb reporter, mRNA transcription; actives raise or lower the signal
# In short: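 Cells were dosed for 24 hours, after which total RNA was reverse-transcribed and reporter sequences amplified, labeled and sized by capillary electrophoresis. Activity was fitted in both directions against DMSO.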
# [4] = ATG_VDRE_CIS: Attagene CIS-FACTORIAL HepG2 Assay for human Vitamin D Receptor Element (VDRE) (AID 2282968; active = hit-call score of the fitted dose curve at least 0.9, where 1 is the maximum; inactive = score below 0.9); settings: HepG2 VDRE cis-reporter transcription, actives raise or lower the signal
# In short: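 Transfected HepG2 reporter cells, chemical treatment 24 h. RNA isolated, cDNA amplified with reporter-specific primers, products analysed by capillary electrophoresis. Endpoint fitted in both directions versus DMSO.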
# [5] = target: Nuclear receptor subfamily 1 group I member 3 (Homo sapiens) (UniProt Q14994); assay: ATG_CAR_TRANS: Attagene TRANS-FACTORIAL HepG2 Assay for human Constitutive Androstane Receptor (CAR) (AID 2282969); settings: HepG2 Attagene TRANS-FACTORIAL CAR reporter;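 note: activators raise reporter mRNA above DMSO so AC50 marks induction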
# Sequence of Nuclear receptor subfamily 1 group I member 3 (Homo sapiens) (Q14994 whole entry, looked up, the tested form may be a part): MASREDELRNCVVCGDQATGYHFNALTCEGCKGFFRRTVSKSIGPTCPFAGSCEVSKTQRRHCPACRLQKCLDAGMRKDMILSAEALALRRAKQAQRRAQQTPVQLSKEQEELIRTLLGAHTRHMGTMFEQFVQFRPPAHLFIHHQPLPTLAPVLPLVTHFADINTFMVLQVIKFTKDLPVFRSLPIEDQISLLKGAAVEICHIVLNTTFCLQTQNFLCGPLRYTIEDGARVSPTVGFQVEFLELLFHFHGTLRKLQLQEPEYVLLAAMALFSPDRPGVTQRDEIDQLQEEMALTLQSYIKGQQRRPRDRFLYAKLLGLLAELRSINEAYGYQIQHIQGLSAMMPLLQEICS
# In short: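 Steps: transient transfection of HepG2 with multiple GAL4-UAS reporter units; 24 h compound incubation; RNA isolation, RT-PCR, 6-FAM primer extension, HpaI digest; capillary electrophoresis. Gain-of-signal relative to DMSO negative control.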
# [6] = target: Estrogen receptor (Homo sapiens) (UniProt P03372); assay: ATG_ERa_TRANS: Attagene TRANS-FACTORIAL HepG2 Assay for human Estrogen Receptor alpha (ERa) (AID 2282970); settings: HepG2 Attagene TRANS ERa GAL4 reporter, mRNA
# Sequence of Estrogen receptor (Homo sapiens) (P03372 whole entry, looked up, the tested form may be a part): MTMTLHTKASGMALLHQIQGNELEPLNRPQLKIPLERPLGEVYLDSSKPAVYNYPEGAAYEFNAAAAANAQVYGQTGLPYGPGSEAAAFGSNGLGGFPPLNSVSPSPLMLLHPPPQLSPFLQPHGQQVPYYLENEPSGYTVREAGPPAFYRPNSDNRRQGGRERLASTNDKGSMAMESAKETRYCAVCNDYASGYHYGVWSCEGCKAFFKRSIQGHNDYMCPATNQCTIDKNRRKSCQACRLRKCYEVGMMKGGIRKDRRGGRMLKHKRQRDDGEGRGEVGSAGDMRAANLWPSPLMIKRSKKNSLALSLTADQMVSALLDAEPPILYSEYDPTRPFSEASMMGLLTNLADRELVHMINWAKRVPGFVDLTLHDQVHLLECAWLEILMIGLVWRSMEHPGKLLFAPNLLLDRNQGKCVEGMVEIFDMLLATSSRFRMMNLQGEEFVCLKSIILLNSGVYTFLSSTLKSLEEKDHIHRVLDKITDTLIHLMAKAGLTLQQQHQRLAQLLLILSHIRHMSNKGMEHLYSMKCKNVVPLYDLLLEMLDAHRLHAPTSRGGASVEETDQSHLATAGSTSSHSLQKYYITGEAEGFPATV
# In short: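 One of 30 multiplexed endpoints from a HepG2 TRANS system, this one reports ERa-Gal4-driven reporter mRNA. Transcripts were quantified 24 hours post-dosing by fluorescent RT-PCR and capillary electrophoresis, with activity scored as induction over DMSO.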
# [7] = target: X-box-binding protein 1 (Homo sapiens) (UniProt P17861); assay: ATG_Xbp1_CIS: Attagene CIS-FACTORIAL HepG2 Assay for human X-box Binding Protein 1 (XBP1) (AID 2282972; active = hit-call score of the fitted dose curve at least 0.9, where 1 is the maximum; inactive = score below 0.9); settings: HepG2 XBP1 cis-element reporter, Attagene multiplex; actives raise or lower the signal
# Sequence of X-box-binding protein 1 (Homo sapiens) (P17861 whole entry, looked up): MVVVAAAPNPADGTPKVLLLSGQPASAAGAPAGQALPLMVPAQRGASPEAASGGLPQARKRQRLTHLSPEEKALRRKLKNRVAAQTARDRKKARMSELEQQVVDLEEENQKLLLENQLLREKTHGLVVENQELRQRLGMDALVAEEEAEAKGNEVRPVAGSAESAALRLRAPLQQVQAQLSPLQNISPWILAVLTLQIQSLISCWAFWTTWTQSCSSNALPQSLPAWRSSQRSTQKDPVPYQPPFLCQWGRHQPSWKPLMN
# In short: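 Reporter transcripts were quantified by RT-PCR with fluorescent primer extension and capillary electrophoresis after 24 h chemical exposure. Cells: transiently transfected HepG2 carrying cis-regulated reporter constructs; data fitted bidirectionally relative to DMSO.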
# [8] = ATG_M_19_TRANS: Attagene TRANS-FACTORIAL HepG2 Assay for M19 Transcription Factor (Internal Marker) (AID 2282974); settings: HepG2 Attagene TRANS-FACTORIAL M19 internal marker reporter
# In short: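 Using RT-PCR and capillary electrophoresis, reporter mRNA from transiently transfected human HepG2 cells was quantified following 24 h exposure; activity was fitted in the positive direction against DMSO.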
# [9] = ATG_GAL4_TRANS: Attagene TRANS-FACTORIAL HepG2 Assay for GAL4 (Internal Marker) (AID 2282976); settings: HepG2 Attagene TRANS GAL4 internal marker reporter
# In short: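 HepG2 cells transiently transfected with multiplexed GAL4-UAS reporter constructs were dosed for 24 h. Reporter mRNA was measured by RT-PCR, 6-FAM primer extension, HpaI digestion and capillary electrophoresis, and gain of signal was fitted relative to DMSO.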
# [10] = target: Estrogen-related receptor gamma (Homo sapiens) (UniProt P62508); assay: ATG_ERRg_TRANS: Attagene TRANS-FACTORIAL HepG2 Assay for human Estrogen-Related Receptor gamma (ERRg) (AID 2282977); settings: HepG2 Attagene TRANS reporter, ERRg transactivation;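 note: hits increase reporter signal over DMSO so potencies reflect activators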
# Sequence of Estrogen-related receptor gamma (Homo sapiens) (P62508 whole entry, looked up, the tested form may be a part): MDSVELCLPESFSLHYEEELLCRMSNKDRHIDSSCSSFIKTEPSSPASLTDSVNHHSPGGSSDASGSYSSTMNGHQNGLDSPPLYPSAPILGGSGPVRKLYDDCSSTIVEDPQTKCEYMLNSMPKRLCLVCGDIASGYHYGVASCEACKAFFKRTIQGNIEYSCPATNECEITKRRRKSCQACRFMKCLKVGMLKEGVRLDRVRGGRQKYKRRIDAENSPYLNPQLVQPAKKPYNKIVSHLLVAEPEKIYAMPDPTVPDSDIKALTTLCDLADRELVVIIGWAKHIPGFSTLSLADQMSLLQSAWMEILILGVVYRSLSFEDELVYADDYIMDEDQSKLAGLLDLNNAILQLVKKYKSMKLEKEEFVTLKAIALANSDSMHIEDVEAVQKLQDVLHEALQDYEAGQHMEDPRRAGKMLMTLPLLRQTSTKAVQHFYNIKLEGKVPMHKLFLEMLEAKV
# In short: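 Readout: fluorescent reporter-mRNA fragments resolved by capillary electrophoresis after RT-PCR and HpaI cut. Cells: transiently transfected HepG2 carrying GAL4-UAS reporters driven by exogenous NR-Gal4 chimeras, dosed 24 h. Activity fitted upward relative to DMSO baseline.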
# [11] = target: Glucocorticoid receptor (Homo sapiens) (UniProt P04150); assay: ATG_GR_TRANS: Attagene TRANS-FACTORIAL HepG2 Assay for human Glucocorticoid Receptor (GR) (AID 2282978); settings: HepG2 Attagene TRANS GR reporter, mRNA transcription;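 note: activators score as hits since higher reporter transcript over DMSO is fitted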
# Sequence of Glucocorticoid receptor (Homo sapiens) (P04150 whole entry, looked up, the tested form may be a part): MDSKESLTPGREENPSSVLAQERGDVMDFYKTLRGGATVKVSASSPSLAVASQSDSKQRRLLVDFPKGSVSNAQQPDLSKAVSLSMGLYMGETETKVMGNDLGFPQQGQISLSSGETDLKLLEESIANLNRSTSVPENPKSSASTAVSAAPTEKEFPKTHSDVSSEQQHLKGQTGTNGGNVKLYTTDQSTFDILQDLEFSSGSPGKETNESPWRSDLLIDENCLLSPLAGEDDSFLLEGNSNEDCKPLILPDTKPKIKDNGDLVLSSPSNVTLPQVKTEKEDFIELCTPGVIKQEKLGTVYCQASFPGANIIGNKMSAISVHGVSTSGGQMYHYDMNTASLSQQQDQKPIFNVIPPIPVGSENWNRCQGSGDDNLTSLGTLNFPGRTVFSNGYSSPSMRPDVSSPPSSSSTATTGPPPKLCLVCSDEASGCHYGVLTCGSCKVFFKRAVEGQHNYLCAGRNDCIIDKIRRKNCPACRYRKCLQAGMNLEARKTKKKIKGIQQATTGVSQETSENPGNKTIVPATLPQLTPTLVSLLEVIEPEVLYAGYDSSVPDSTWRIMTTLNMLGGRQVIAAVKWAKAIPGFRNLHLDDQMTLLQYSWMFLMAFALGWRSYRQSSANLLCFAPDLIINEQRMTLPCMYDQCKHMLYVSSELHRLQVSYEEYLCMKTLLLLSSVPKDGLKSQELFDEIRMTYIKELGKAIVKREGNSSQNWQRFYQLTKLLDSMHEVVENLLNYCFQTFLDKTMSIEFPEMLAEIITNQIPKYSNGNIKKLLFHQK
# In short: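 Exogenous NR-GAL4 fusion activity was assessed through induced GAL4-UAS reporter transcripts in transfected human HepG2 cells, quantified after 24 h by RT-PCR and fluorescent capillary electrophoresis with DMSO as baseline.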
# [12] = target: Bile acid receptor (Homo sapiens) (UniProt Q96RI1); assay: ATG_FXR_TRANS: Attagene TRANS-FACTORIAL HepG2 Assay for Farnesoid X Receptor (FXR) (AID 2282979); settings: HepG2 Attagene TRANS FXR-GAL4 reporter transcription;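 note: hits raise reporter mRNA above DMSO so AC50 marks FXR activation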
# Sequence of Bile acid receptor (Homo sapiens) (Q96RI1 whole entry, looked up, the tested form may be a part): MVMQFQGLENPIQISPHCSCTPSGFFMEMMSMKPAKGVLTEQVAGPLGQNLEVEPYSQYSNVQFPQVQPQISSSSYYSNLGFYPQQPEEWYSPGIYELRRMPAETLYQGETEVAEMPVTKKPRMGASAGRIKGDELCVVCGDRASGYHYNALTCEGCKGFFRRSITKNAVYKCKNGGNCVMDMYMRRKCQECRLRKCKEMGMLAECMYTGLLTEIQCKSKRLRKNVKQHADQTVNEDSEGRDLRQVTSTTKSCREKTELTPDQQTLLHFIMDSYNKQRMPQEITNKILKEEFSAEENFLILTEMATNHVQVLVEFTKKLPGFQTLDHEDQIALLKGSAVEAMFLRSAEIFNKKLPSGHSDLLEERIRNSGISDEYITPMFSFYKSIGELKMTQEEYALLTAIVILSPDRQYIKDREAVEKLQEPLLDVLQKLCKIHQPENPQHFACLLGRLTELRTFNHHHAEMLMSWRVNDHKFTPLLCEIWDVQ
# In short: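 HepG2 cells transiently transfected with reporter constructs in which a chimeric FXR-GAL4 protein drives a GAL4-UAS reporter; 24 h compound exposure. Reporter mRNA measured by RT-PCR, FAM labelling, HpaI digestion and capillary electrophoresis; gain-of-signal versus DMSO.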
# [13] = target: Oxysterols receptor LXR-alpha (Homo sapiens) (UniProt Q13133); assay: ATG_LXRa_TRANS: Attagene TRANS-FACTORIAL HepG2 Assay for human Liver X Receptor alpha (LXRa) (AID 2282980); settings: HepG2 Attagene TRANS reporter, LXRa transactivation
# Sequence of Oxysterols receptor LXR-alpha (Homo sapiens) (Q13133 whole entry, looked up, the tested form may be a part): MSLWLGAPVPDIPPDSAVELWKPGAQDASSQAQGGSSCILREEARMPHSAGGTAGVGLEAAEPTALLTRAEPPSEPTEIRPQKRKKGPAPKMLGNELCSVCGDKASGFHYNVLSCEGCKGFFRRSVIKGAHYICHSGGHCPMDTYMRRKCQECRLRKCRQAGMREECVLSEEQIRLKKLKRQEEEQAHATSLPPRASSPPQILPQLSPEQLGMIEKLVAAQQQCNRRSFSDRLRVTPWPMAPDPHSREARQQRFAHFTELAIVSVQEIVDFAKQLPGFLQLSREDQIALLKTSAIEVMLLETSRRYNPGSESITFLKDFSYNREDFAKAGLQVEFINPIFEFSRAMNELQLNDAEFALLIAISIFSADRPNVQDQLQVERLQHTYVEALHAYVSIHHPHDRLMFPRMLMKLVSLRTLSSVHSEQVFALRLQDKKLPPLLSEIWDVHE
# In short: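 HepG2 cells were transiently transfected with multiplexed reporter units driven by chimeric LXRa–GAL4 fusion proteins, then dosed for 24 h. Reporter mRNA was quantified by RT-PCR, fluorescent labelling and capillary electrophoresis; gain of signal fitted against DMSO baseline.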
# [14] = target: Oxysterols receptor LXR-beta (Homo sapiens) (UniProt P55055); assay: ATG_LXRb_TRANS: Attagene TRANS-FACTORIAL HepG2 Assay for human Liver X Receptor beta (LXRb) (AID 2282981); settings: HepG2 Attagene TRANS GAL4-LXRb reporter, mRNA
# Sequence of Oxysterols receptor LXR-beta (Homo sapiens) (P55055 whole entry, looked up, the tested form may be a part): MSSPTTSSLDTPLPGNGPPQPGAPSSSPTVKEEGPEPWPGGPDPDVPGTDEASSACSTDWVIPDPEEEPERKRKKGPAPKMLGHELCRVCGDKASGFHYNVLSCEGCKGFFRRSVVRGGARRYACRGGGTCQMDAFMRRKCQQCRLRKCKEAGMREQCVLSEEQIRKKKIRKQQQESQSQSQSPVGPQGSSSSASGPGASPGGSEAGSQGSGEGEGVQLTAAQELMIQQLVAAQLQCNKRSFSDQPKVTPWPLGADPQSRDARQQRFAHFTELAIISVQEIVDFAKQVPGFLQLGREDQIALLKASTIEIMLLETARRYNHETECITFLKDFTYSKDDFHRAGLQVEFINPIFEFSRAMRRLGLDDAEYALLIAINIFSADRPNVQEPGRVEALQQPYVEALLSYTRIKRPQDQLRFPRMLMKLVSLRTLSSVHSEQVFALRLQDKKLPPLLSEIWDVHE
# In short: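 Liver-derived HepG2 cells transfected with Gal4-responsive reporters were dosed for 24 h. Activation was scored as rise in reporter mRNA, by RT-PCR and capillary electrophoresis, above DMSO baseline.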
# [15] = target: Hepatocyte nuclear factor 4-alpha (Homo sapiens) (UniProt P41235); assay: ATG_HNF4a_TRANS: Attagene TRANS-FACTORIAL HepG2 Assay for human Hepatocyte Nuclear Factor 4 alpha (HNF4a) (AID 2282982); settings: HepG2 HNF4a transactivation reporter, mRNA readout
# Sequence of Hepatocyte nuclear factor 4-alpha (Homo sapiens) (P41235 whole entry, looked up, the tested form may be a part): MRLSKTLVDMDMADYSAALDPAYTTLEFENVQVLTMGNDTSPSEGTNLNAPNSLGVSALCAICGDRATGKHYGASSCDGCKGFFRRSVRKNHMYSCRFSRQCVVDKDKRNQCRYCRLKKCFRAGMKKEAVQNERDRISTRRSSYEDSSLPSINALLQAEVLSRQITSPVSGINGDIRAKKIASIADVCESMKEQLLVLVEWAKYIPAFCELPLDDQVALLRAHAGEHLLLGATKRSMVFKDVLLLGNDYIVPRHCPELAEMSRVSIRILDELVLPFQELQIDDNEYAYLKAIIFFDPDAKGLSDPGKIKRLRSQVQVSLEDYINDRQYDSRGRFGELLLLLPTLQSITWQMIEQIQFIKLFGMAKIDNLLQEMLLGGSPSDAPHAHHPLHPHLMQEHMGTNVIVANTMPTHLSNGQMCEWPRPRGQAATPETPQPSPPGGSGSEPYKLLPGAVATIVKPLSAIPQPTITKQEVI
# In short: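 Using HepG2 liver cells transfected with GAL4-UAS reporter units, chemical-induced mRNA increases were assessed after 24 hours. Fluorescent RT-PCR fragments were separated by capillary electrophoresis and compared with DMSO negative controls.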
# [16] = ATG_M_06_TRANS: Attagene TRANS-FACTORIAL HepG2 Assay for M06 Transcription Factor (Internal Marker) (AID 2282983); settings: HepG2 Attagene TRANS M06 internal marker reporter;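 note: reporter transcript level by RT-PCR then capillary electrophoresis fluorescence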
# In short: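 In this multiplexed HepG2 system, compounds are incubated 24 h with cells carrying GAL4-UAS reporter units. Reporter RNA is amplified and resolved by capillary electrophoresis, and induction is scored against DMSO.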
# [17] = ATG_M_32_TRANS: Attagene TRANS-FACTORIAL HepG2 Assay for M32 Transcription Factor (Internal Marker) (AID 2282984); settings: HepG2 Attagene TRANS M32 internal marker reporter;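 note: transcript level of a background control reporter unit measured by RT-PCR and capillary electrophoresis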
# In short: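 Fluorescence-detected mRNA induction, HepG2 liver cells, 24 h after dosing. Multiple GAL4-UAS reporter units introduced by transient transfection; background-control endpoint analysed for gain of signal against DMSO.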
# [18] = target: Nuclear receptor subfamily 4 group A member 2 (Homo sapiens) (UniProt P43354); assay: ATG_NURR1_TRANS: Attagene TRANS-FACTORIAL HepG2 Assay for human Nuclear Receptor Related Protein 1 (NURR1) (AID 2282985); settings: HepG2 Attagene TRANS reporter, mRNA readout
# Sequence of Nuclear receptor subfamily 4 group A member 2 (Homo sapiens) (P43354 whole entry, looked up, the tested form may be a part): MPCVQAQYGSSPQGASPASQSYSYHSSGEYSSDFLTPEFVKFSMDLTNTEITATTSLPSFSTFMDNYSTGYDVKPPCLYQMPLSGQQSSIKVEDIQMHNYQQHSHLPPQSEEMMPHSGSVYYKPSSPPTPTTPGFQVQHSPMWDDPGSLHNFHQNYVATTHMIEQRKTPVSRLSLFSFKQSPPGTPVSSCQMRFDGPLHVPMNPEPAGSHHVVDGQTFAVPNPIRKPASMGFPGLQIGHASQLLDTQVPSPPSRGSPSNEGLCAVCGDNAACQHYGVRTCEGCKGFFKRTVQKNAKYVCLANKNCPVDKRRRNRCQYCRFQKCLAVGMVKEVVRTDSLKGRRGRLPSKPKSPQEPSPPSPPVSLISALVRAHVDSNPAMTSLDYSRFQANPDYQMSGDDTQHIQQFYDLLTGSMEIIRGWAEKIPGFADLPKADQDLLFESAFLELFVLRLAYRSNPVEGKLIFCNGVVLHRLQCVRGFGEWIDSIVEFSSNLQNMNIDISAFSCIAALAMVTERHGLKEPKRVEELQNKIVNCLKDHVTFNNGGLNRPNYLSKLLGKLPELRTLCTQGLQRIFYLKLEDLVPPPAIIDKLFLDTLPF
# In short: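 Chimeric NR-Gal4 proteins were expressed in human HepG2 cells bearing GAL4-UAS reporter units, and induced reporter mRNA was quantified 24 h post-dosing by RT-PCR and capillary electrophoresis.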
# [19] = target: Transcriptional activator Myb (Homo sapiens) (UniProt P10242); assay: ATG_Myb_CIS: Attagene CIS-FACTORIAL HepG2 Assay for human Myeloblastosis (Myb) Proto-Oncogene Transcription Factor (AID 2282986; active = hit-call score of the fitted dose curve at least 0.9, where 1 is the maximum; inactive = score below 0.9); settings: HepG2 Attagene CIS-FACTORIAL Myb reporter transcription; actives raise or lower the signal
# In short: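 In this HepG2 transient-transfection format, cis-regulated reporter mRNA is quantified 24 h post-dosing by RT-PCR with capillary electrophoresis, fitted bidirectionally to DMSO baseline.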
# [20] = target: Steroid hormone receptor ERR1 (Homo sapiens) (UniProt P11474); assay: ATG_ERRa_TRANS: Attagene TRANS-FACTORIAL HepG2 Assay for human Estrogen-Related Receptor alpha (ERRa) (AID 2282971); settings: HepG2 Attagene TRANS reporter, ERRa transactivation
# In short: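 HepG2 cells transiently transfected with multiplexed GAL4-UAS reporter units reading chimeric ERRa-Gal4 activity; 24 h compound exposure. Reporter mRNA measured by RT-PCR, 6-FAM labelling, HpaI digest and capillary electrophoresis; gain of signal fitted versus DMSO baseline.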
smiles,measurement,setting,value
O=C(O)C(F)(F)C(F)(F)C(F)(F)C(F)(F)C(F)(F)C(F)(F)C(F)(F)C(F)(F)C(F)(F)C(F)(F)C(F)(F)C(F)(F)F,AC50,[1],100 µM (active)
same,outcome,[2],inactive
same,AC50,[3],65.5 µM (active)
same,outcome,[4],inactive
same,outcome,[5],inactive
same,outcome,[6],inactive
same,outcome,[7],inactive
same,outcome,[8],inactive
same,outcome,[9],inactive
same,outcome,[10],inactive
same,outcome,[11],inactive
same,outcome,[12],inactive
same,outcome,[13],inactive
same,outcome,[14],inactive
same,outcome,[15],inactive
same,outcome,[16],inactive
same,outcome,[17],inactive
same,outcome,[18],inactive
same,outcome,[19],inactive
OCC(F)(F)C(F)(F)C(F)(F)C(F)(F)C(F)(F)C(F)F,outcome,[1],inactive
same,outcome,[2],inactive
same,outcome,[3],inactive
same,outcome,[4],inactive
same,outcome,[5],inactive
same,AC50,[6],5.4 µM (active)
same,outcome,[7],inactive
same,outcome,[8],inactive
same,outcome,[9],inactive
same,outcome,[10],inactive
same,outcome,[12],inactive
same,outcome,[13],inactive
same,outcome,[15],inactive
same,outcome,[17],inactive
same,outcome,[18],inactive
CC(=O)Nc1ccc(N=Nc2cc(C)ccc2O)cc1,outcome,[1],inactive
same,outcome,[2],inactive
same,AC50,[3],11.6 µM (active)
same,AC50,[4],13.6 µM (active)
same,outcome,[5],inactive
same,outcome,[6],inactive
same,outcome,[20],inactive
same,outcome,[7],inactive
same,outcome,[10],inactive
same,outcome,[12],inactive
same,outcome,[14],inactive
same,outcome,[15],inactive
same,outcome,[16],inactive
same,outcome,[17],inactive
same,outcome,[19],inactive
CCCCOCCOCCOC(=O)CCCCC(=O)OCCOCCOCCCC,outcome,[1],inactive
same,outcome,[2],inactive
same,outcome,[3],inactive
same,outcome,[4],inactive
same,outcome,[5],inactive
same,outcome,[6],inactive
same,outcome,[7],inactive
same,outcome,[9],inactive
same,outcome,[11],inactive
same,outcome,[12],inactive
same,outcome,[15],inactive
same,outcome,[16],inactive
same,outcome,[17],inactive
same,outcome,[19],inactive
CCCCCCS,AC50,[1],68.8 µM (active)
same,outcome,[2],inactive
same,outcome,[3],inactive
same,outcome,[4],inactive
same,outcome,[5],inactive
same,outcome,[6],inactive
same,outcome,[7],inactive
same,outcome,[9],inactive
same,outcome,[11],inactive
same,outcome,[12],inactive
same,outcome,[15],inactive
same,outcome,[16],inactive
same,outcome,[19],inactive
c1ccc(-c2ccccc2-c2ccccc2)cc1,outcome,[1],inactive
same,outcome,[2],inactive
same,outcome,[3],inactive
same,outcome,[4],inactive
same,outcome,[5],inactive
same,AC50,[6],2.75 µM (active)
same,outcome,[7],inactive
same,outcome,[8],inactive
same,outcome,[11],inactive
same,outcome,[12],inactive
same,outcome,[14],inactive
same,AC50,[18],27.2 µM (active)
C=CC(=O)OCC(F)(F)C(F)(F)C(F)(F)C(F)(F)COC(=O)C=C,AC50,[1],44.9 µM (active)
same,outcome,[2],inactive
same,outcome,[3],inactive
same,AC50,[4],50 µM (active)
same,outcome,[5],inactive
same,AC50,[6],38.3 µM (active)
same,AC50,[7],36.4 µM (active)
same,outcome,[8],inactive
same,outcome,[9],inactive
same,outcome,[13],inactive
same,outcome,[14],inactive
same,AC50,[15],240 µM (active)
same,outcome,[16],inactive
same,outcome,[17],inactive
same,outcome,[19],inactive
OCC(F)(F)C(F)(F)C(F)(F)F,outcome,[1],inactive
same,outcome,[2],inactive
same,outcome,[3],inactive
same,outcome,[4],inactive
same,outcome,[5],inactive
same,outcome,[20],inactive
same,outcome,[7],inactive
same,outcome,[8],inactive
same,outcome,[9],inactive
same,outcome,[11],inactive
same,outcome,[12],inactive
same,outcome,[13],inactive
same,outcome,[14],inactive
same,outcome,[15],inactive
same,outcome,[16],inactive
same,outcome,[17],inactive
same,outcome,[19],inactive
CCCCCCOC(=O)c1ccccc1O,outcome,[1],inactive
same,outcome,[2],inactive
same,outcome,[3],inactive
same,outcome,[4],inactive
same,outcome,[5],inactive
same,AC50,[6],92.5 µM (active)
same,outcome,[7],inactive
same,outcome,[8],inactive
same,outcome,[10],inactive
same,outcome,[11],inactive
same,outcome,[12],inactive
same,outcome,[13],inactive
same,outcome,[15],inactive
same,outcome,[16],inactive
same,outcome,[19],inactive
